Measured values: ChEMBL document CHEMBL1201862, “PubChem BioAssay data set” (2004)
Among all 57,000 sequences or so, about 4,000 (7%) were called active. Cut-off read from the data, not from the text of the source: active = GI50 up to about 1.1 µM and inactive = higher. These entries were drawn from the full list. Measured potencies and affinities stand elsewhere.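 Five concentrations, 48 hours, 96-well plates. GI50 = concentration required for 50% inhibition of growth.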

Test system: M14
Assay: NCI tumour cell line growth inhibition, 48 h

Substance | GI50 [µM]
mu-(1,7-nanodiamine-N,N')bis-(cis-aminedichloroplatimum (II)), CHEMBL2146215 | 7.78
cis-Bis[[(trimethylsilyl)methyl]amino]tetrachloroplatinum(IV), CHEMBL2146191 | 3.5
[Bis(aminomethyl)dimethylsilane]dichloroplatinum (II), CHEMBL2146201 | 22.9
[Bis(aminomethyl)diethylsilane]tetrachloroplatinum(IV), CHEMBL2146203 | 1.38
[Bis(aminomethyl)tetramethylenesilane]dichloropaltinum(II), CHEMBL2146205 | 13.5
[Bis(aminomethyl)ethylmethylsilane]tetrachloroplatinum(IV), CHEMBL2146192 | 2.68
[Bis(aminomethyl)tetramethylenesilane]tetrachloropaltinum(IV), CHEMBL2146189 | 6.11
CISPLATIN, CHEMBL11359 | 1.95
[Bis(aminomethyl)dimethylsilane]tetrachloroplatinum(IV), CHEMBL2146190 | 7.45
[Bis(aminomethyl)pentamethylenesilane]tetrachloropaltinum(IV), CHEMBL2146204 | 2.13
[Bis(aminomethyl)pentamethylenesilane]dichloropaltinum(II), CHEMBL2146202 | 1.92
